# Compound activity deposited in PubChem by The Scripps Research Institute Molecular Screening Center.
# Shown is part of a subset that was picked to be rich in hits.
# TTR transcr act = TTR transcription activators in neuroblastoma reporter cells, primary screen, cell-based, luminescence, SH-SY5Y, TTR promoter Gaussia luciferase; AID 1117267, 2014; 100% = recombinant luciferase protein wells; 92,000 tested, 1.3% active; activation, % at 16.7 µM;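 active = activation above the mean of all tested compounds plus 3 SD, cut at about 9.5% in these data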;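 note: cells exposed to compounds for one day before reading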
# HuH7 TTR inh = TTR promoter reporter inhibitors in hepatoma cells, counter-screen for TTR transcription activator project, cell-based, luminescence, HuH7 hepatoma; shares compounds with TTR transcr act; HuH7 TTR promoter-Gaussia luciferase reporter; inhibition, % at 16.7 µM; 1,100 tested, 4% active; AID 1117279, 2014;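 active = average inhibition above the solvent-only control wells' mean plus 3 SD, cut at about 15% in these data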;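 note: inhibitors lower well luminescence so higher value means more inhibition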
# TTR up confirm = TTR transcription activators, retest, confirmation, cell-based, luminescence, SH-SY5Y, triplicate; shares compounds with TTR transcr act; SHSY5Y TTR promoter Gaussia luciferase; 100% = purified Lucia enzyme wells, no cells; activation, % at 16.7 µM; 1,100 tested, under 10 active;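 active = mean activation above a set limit taken from the earlier primary screen, cut at about 11% in these data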
# Hits are given with their value; i = inactive.
SMILES,TTR transcr act,others
Cn1c2ccccc2c(=O)c2c(=O)n(Cc3ccco3)c(-c3ccc(F)cc3)nc21,i,
COC(=O)C1=C(C)N(CCCC(=O)O)C(=O)NC1c1ccc(-c2ccccc2)cc1 (configuration not stated),i,
COc1ccccc1CNC(=O)N1CCN(S(=O)(=O)c2ccccc2)CC1,i,
CC(=O)N1N=C(c2ccccc2)OC12CCCC2,i,
Cc1cccc(OCC(=O)NNS(=O)(=O)c2ccccc2F)c1,16,HuH7 TTR inh=i;TTR up confirm=i
COC(=O)Cn1cnc2ccccc2c1=O,i,
O=C/C(=C\Nc1ccccn1)c1nc2ccccc2o1,11,HuH7 TTR inh=25;TTR up confirm=i
Cc1cccc(OCC(=O)NNC(=O)CCc2ccccc2)c1,i,
O=C(Nc1nnc(C2CC2)s1)c1ccc(S(=O)(=O)c2ccccc2)cc1,16,HuH7 TTR inh=i;TTR up confirm=i
CCn1c(C(O)c2cc(OC)c(OC)c(OC)c2)nc2ccccc21 (configuration not stated),i,
CCc1nnc(NC(=O)CSc2nnc(-c3ccccc3O)n2CC)s1,22,HuH7 TTR inh=i;TTR up confirm=i
CN(Cc1cnn(-c2ccccc2)c1)C(=O)c1ccc(S(=O)(=O)NCc2ccco2)cc1,i,
COc1cccc(NC(=O)CSc2c3c(nc4ccccc24)CCCC3)c1,9.9,HuH7 TTR inh=i;TTR up confirm=i
CC1(C)COC(c2ccccc2Cl)OC1,i,
CC(=C/c1ccc(C(C)C)cc1)/C=N/NC(=O)c1ccncc1,10,HuH7 TTR inh=i;TTR up confirm=i
O=C(Nc1ccc(S(=O)(=O)NCc2ccco2)cc1)c1ccc2ccccc2n1,i,
CCN1C(=O)[C@H]2[C@@H](c3ccc(SC4CCCCC4)cc3)N3CCCC[C@@]3(C(=O)OC)[C@H]2C1=O,i,
CCOc1ccccc1NC(=O)CCC(=O)Nc1ccccc1OCC,i,
O=C(NC1CCCC(C(F)(F)F)C1)c1ccc([N+](=O)[O-])o1 (configuration not stated),i,
O=C/C(=C\Nc1ccccn1)c1nc2cc(Cl)ccc2o1,i,
CCN(CC)S(=O)(=O)c1cccc(NC(=O)c2ccc(-n3nc(C)cc3C)cc2)c1,i,
COc1ccc(/C=C/C(=O)C2CC2)cc1Cn1nc(C)c([N+](=O)[O-])c1C,i,
Cc1ccc(CNC(=O)c2cccnc2)cc1,i,
COc1cc(OC)cc(C(=O)OCC(=O)Nc2ccc(N3CCCCC3)cc2)c1,12,HuH7 TTR inh=i;TTR up confirm=i
O=Cc1cn(-c2ccccc2)nc1-c1cccnc1,i,
SMILES,TTR transcr act,others
O=C(NC(=S)Nc1ccc(Cl)cn1)C(c1ccccc1)c1ccccc1,i,
COc1ccc(S(=O)(=O)n2c(N)nc3ccccc32)cc1,i,
O=C(COc1ccc(-n2cnnn2)cc1)Nc1ccc(F)c(F)c1F,i,
CCCCCC(=O)NC1CCCCN(Cc2ccccc2C)C1=O (configuration not stated),i,
NNS(=O)(=O)c1ccc(Cc2ncc(C(F)(F)F)cc2Cl)s1,i,
Nn1cc(-c2ccccc2)nc1SCC(=O)Nc1ccc2c(c1)OCO2,14,HuH7 TTR inh=i;TTR up confirm=i
COCc1[nH][nH]c(=O)c1C=Nc1ccc(Oc2ccccc2)cc1,i,
CCOC(=O)C1=NN(c2ccccc2)C2=NC(C)=C(C(=O)OC)C(c3ccc(C)cc3)N12 (configuration not stated),i,
CCn1cc(Cl)c(C(=O)Nc2ccc(OC)c(OC)c2)n1,i,
Cc1ccc(NC(=S)NC(NC(=O)C(C)(C)C)C(Cl)(Cl)Cl)c(C)c1 (configuration not stated),i,
O=C(c1cccs1)n1nc(-c2ccc(Cl)cc2)nc1NCc1ccco1,i,
COc1cc2c(cc1OC)C1=NC(=O)CN1C(SCc1ccc(C)cc1)=N2,i,
CC1(C)Oc2ccc3ccc(=O)oc3c2-c2cnoc21,i,
COc1cc(Br)c(C(C)NC(=O)c2cccc(Br)c2)cc1OC (configuration not stated),i,
O=C(Nc1ccncc1)Nc1cccc(Cl)c1,i,
CC(C)(C)c1nnc(NS(=O)(=O)c2cc(Cl)ccc2Cl)s1,i,
O=C(O)CNC(=O)C1(N2C(=O)c3ccccc3C2=O)CCCC1,i,
COc1ccc(C2C(C(=O)O)c3ccccc3C(=O)N2C)cc1Br (configuration not stated),11,HuH7 TTR inh=i;TTR up confirm=i
O=C(c1ccccc1)c1ccc(C(=O)N2CCOCC2)cc1,i,
CN(c1ccccc1)S(=O)(=O)c1ccc(Cl)c(C(=O)Nc2ccncc2)c1,i,
CCn1c(N2CCN(S(=O)(=O)c3ccc(OC)cc3)CC2)nc2ccccc21,14,HuH7 TTR inh=i;TTR up confirm=i
O=C(Cc1ccc(O)cc1)NCCNC(=S)NCc1ccccc1,i,
O=C(COC(=O)COc1ccccc1)Nc1ccc2c(c1)OCCO2,i,
CCOC(=O)N1CCN(C(=O)CNC(=O)c2nn(-c3ccc(OC)cc3)c(=O)c3ccccc23)CC1,14.8,HuH7 TTR inh=i;TTR up confirm=i
CC1(C(=O)Nc2ccc3ccccc3c2)CCC(=O)N1C1CCN(Cc2ccccc2)CC1 (configuration not stated),i,
SMILES,TTR transcr act,others
N#CCCN(C(=O)Cn1nc(C(=O)O)c2ccccc2c1=O)c1ccccc1,i,
CN(Cc1ccccc1)C(=O)Cn1cccc1C(=O)c1ccccc1,i,
COc1ccc(CCNC(=O)c2ccccc2NS(=O)(=O)c2cc(C(=O)O)ccc2OC)cc1,i,
O=C(CNC(=O)c1ccc(Cl)cc1)Nc1ccc(S(=O)(=O)Nc2ncccn2)cc1,i,
NC(=O)c1nc(-c2ccccc2)c(-c2ccccc2)[nH]c1=O,i,
CCn1c(SCc2nc3ccccc3s2)nnc1-c1cccs1,15,HuH7 TTR inh=i;TTR up confirm=i
COc1ccc(C(=O)NC(=S)Nc2cc(C)ccn2)cc1[N+](=O)[O-],i,
CCn1cc(S(=O)(=O)Nc2ccc3c(c2)OCCO3)cn1,i,
CC1CCCCC1NC(=O)Cc1ccc(S(=O)(=O)N2CCOCC2)s1 (configuration not stated),i,
Cc1nn2cc(-c3cccc(Cl)c3)cnc2c1Cl,i,
CSC1=NCCN1C(=O)C(C)Oc1ccccc1 (configuration not stated),i,
CCn1cc(/C=N\NC(=O)COc2cccc(C)c2C)c(C)n1,i,
CC(C)CNC(=O)CSc1nnc(-c2cccc(S(=O)(=O)N3CCCCC3)c2)o1,i,
COc1cccc(CSc2nc3cc4c(cc3cc2C)OCCO4)c1,18,HuH7 TTR inh=i;TTR up confirm=i
CCCCCn1c(=S)[nH]c2cc(C(=O)N3CCCC3)ccc2c1=O,10,HuH7 TTR inh=i;TTR up confirm=i
[O-]/C(=C(\C(=S)Nc1ccc(SC(F)F)cc1)[n+]1ccccc1)c1cc(Cl)ccc1Cl,22,HuH7 TTR inh=20;TTR up confirm=i
COc1ccc2cnn(-c3ccccc3)c(=O)c2c1OC,i,
Cc1cc(C)nc(NS(=O)(=O)c2ccc(NC(=O)C(C)C)cc2)n1,i,
COc1ccc(C(=O)Nc2ccc(C)cn2)c(OC)c1,i,
COc1cccc(-c2cc3c(c4c2ccn4C)C2CCC3C2)c1 (configuration not stated),i,
Cc1cccc(C)c1NC(=O)c1ccc2c(c1)CCN2S(C)(=O)=O,i,
Cc1ccc(C)c(NC(=O)c2cc(-c3cccnc3)nc3ccccc23)c1,i,
